In the library only some 6.2% were active in any assay of this set; here they are far more common.
KB-V1 MDR tox: KB-V1 MDR subline cytotoxicity | KB-V1 MDR cells viability, CellTiter-Glo, 72 h | Potency, µM (highest dose often 46.1 µM), most hits filed as cytotoxic | 400,000 tested, 3.4% active | AID 1347076; note: % is set by controls: 0 for no effect and ±100 for the full control effect; nearly all actives have a fitted effect of over 60% in size
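Compound-treated KB-V1 multidrug-resistant cells, 72 h, 37 degrees C; viability by CellTiter-Glo. Fitted qHTS curves give the values.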
HT1080-NT tox: kills 2HG-producing HT-1080-NT fibrosarcoma cells; HT-1080-NT fibrosarcoma viability, CellTiter-Glo ATP luminescence, 48 h; Potency, µM (highest dose often 46.1 µM), for inactives: top-dose activity, negative = less viability, hits mostly cytotoxic; 360,000 tested, 1.6% active; AID 686970;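 note: NT is the 2HG producing partner of a matched IDH1 knockdown line; 0% = DMSO-treated cells and -100% = media-only wells without cells; nearly all actives have a fitted effect of over 55% in size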
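HT-1080-NT; 750 cells/well; 5% FBS RPMI; 48 h compound, 37 degrees C; CellTiter-Glo luminescence; curve fitting and curve-class assignment.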
KB-3-1 cytotox: KB-3-1 parental cell cytotoxicity; KB-3-1 viability, CellTiter-Glo ATP luminescence, 72 h; Potency, µM (doses to about 46.1 µM), actives largely listed as cytotoxic; 400,000 tested, 1.4% active; AID 1347075; note: % is set by controls: 0 for no effect and ±100 for the full control effect; nearly all actives have a fitted effect of over 60% in size
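Using CellTiter-Glo luminescence, growth of non-resistant KB-3-1 adenocarcinoma cells is assessed 72 h after pin-tool compound addition at 37 °C. Normalized responses across the concentration series yield fitted curves.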
HT1080 IDH1KD tx: HT-1080 IDH1 knockdown cell toxicity (counter line) | HT-1080 IDH1 knockdown viability, ATP luminescence, 48 h | 360,000 tested, 2% active | Potency, µM (top dose mostly 46.1 µM), for the others: at the highest dose activity, negative = toxicity, hits mostly cytotoxic | AID 686971;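 note: 0% = DMSO wells and -100% = cell-free medium wells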
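% activity derives from luminescence (CellTiter-Glo), normalised to DMSO and no-cell wells. HT-1080-IDH1KD cells, 750/well, had 48 h compound exposure at 37 °C.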
S2 tox: reduces viability in counter-screen for ATXN expression inhibitors; S2 cells (HEK-293 line with an ATXN2-luciferase reporter) viability, CellTiter-Fluor protease fluorescence, 24 h; Potency, µM (highest dose often 56.7 µM), hits mostly cytotoxic; 400,000 tested, 0.49% active; note: nearly all actives have a fitted effect of over 40% in size
ATXN2 expr inh: reduces ATXN2 reporter expression in HEK-293 cells; HEK-293 ATXN2-luciferase reporter, luminescence, 24 h; Potency, µM (doses to about 57 µM), inactives show top-dose activity change, negative = inhibition, hits mostly inhibitors; 360,000 tested, 0.72% active; note: % is set by controls: 0 for no effect and ±100 for the full control effect; nearly all actives have a fitted effect of over 55% in size
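ATXN2-luciferase reporter cells (luciferase flanked by upstream and downstream ATXN2 gene portions) were treated 24 h at 37 °C with compounds at up to 57 uM. SteadyGlo luminescence gave expression; GF-AFC fluorescence gave viability.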
The depositor's hits bear a star; i = inactive; ? = inconclusive; · = not tested or not shown; [ ] = dose if it differs, or a comment. Calls come from the whole dose curve; as a rule, active = well fitted curve in the direction sought with a large enough effect; inconclusive = small, poorly fitted or top-dose-only effect, or another doubt; inactive = no such curve, though single readings can be large; an effect the other way counts as inactive or inconclusive. Potency is the fitted concentration of half-maximal effect.

SMILES	KB-V1 MDR tox	HT1080-NT tox	KB-3-1 cytotox	HT1080 IDH1KD tx	S2 tox	ATXN2 expr inh
NCCNc1ncnc2ccc(-c3ccc4c(c3)OCO4)cc12	i	·	?	·	·	·
CC(C)n1cc(NC(=O)c2cc(-c3ccccc3)on2)cn1	4.1µM*	16µM*	?	8.2µM*	i	30%
NC(=O)CSc1nc(N)c2c3c(sc2n1)CCCCC3	?	12%	i	8%	i	35%
CC(=O)Nc1ccc2nc(-c3cccs3)[nH]c2c1	i	-3%	i	-6%	i	41%
N#CC1=C(N)NC(=S)C(C(N)=O)C1c1ccc(Cl)cc1Cl (configuration not stated)	?	?	i	?	24µM*	?
Cc1ccc(OC(=O)CSc2nnc(-c3cccs3)o2)cc1C	i	·	i	·	·	·
COc1cccc(N=Nc2c(N)[nH][nH]c2=O)c1	18µM*	-11%	i	-2%	i	-24%
COc1ccc2c(c1)c(=O)c(C(=O)c1ccccc1)cn2CC(=O)Nc1ccc2c(c1)OCO2	i	·	i	·	i	3%
COC(=O)c1sc2ccccc2c1-n1cccc1C(=O)C(=O)Nc1ccc(Cl)cc1	12µM*	-2%	?	0%	i	-9%
CCOC(=O)C1=C(C)Nc2ncnn2C1c1cc(Br)ccc1F (configuration not stated)	21µM*	-8%	?	?	i	-20%
CCOc1ccc(OCc2cccc(C(=O)N3CCCC3)c2)cc1	?	-6%	i	9%	i	7.9µM*
CNc1ccc(Br)cc(C(=O)/C=C/c2ccc(Cl)cc2Cl)c1=O	?	?	?	21µM*	?	?
CCC12CC1(C(=O)OC)C(=O)N1CCc3c([nH]c4ccccc34)C12 (configuration not stated)	i	-1%	i	3%	i	14%
CC(=O)Nc1cccc(-c2csc(C(C)(O)c3cccc(F)c3)n2)c1 (configuration not stated)	i	-21%	i	-9%	i	-16%
O=C(CSc1ccc(-c2cccnc2)nn1)Nc1ccc(F)c(F)c1	9.2µM*	?	i	-2%	?	-16%
CCCc1ccc(C(O)c2ncc(-c3ccccc3C)[nH]2)cc1 (configuration not stated)	i	-13%	i	-14%	i	10%
CCN(CCCNC(=O)Cn1ncc2c3ccccc3n(C)c2c1=O)c1cccc(C)c1	i	·	i	·	i	4%
CN(CC(=O)Nc1ccc(Cl)c(Cl)c1)CC(=O)N1CCc2ccccc21	i	?	i	?	i	·
N#Cc1cc2ccccc2nc1SCC(=O)Nc1ccc(S(=O)(=O)N2CCCC2)cc1	4.1µM*	-19%	i	-26%	i	-20%
COc1ccccc1Nc1nnc(SCC(=O)N2CCCC2)s1	13µM*	4%	i	2%	i	28%
CC(=O)Nc1ccc(S(=O)(=O)NCCSCc2cccc(Cl)c2)cc1	i	-9%	i	-21%	i	-2%
FC(F)(F)c1cc(Sc2ccccc2)nc(-c2ccccn2)n1	?	13µM*	i	?	i	-2%
CCn1cc(C(=O)OCC(=O)Nc2cccc(Cl)c2C)c(=O)c2ccc(C)nc21	i	·	i	·	i	-2%
Cc1ccc2c(c1)[C@H]1[C@H](CO2)[C@H](c2ccccc2)[C@]2(C)C(=O)Nc3ccc(F)cc3C(=O)N12	?	?	?	5.8µM*	?	?
c1ccc(CSc2nnc(-c3ccccc3)c(-c3ccccc3)n2)cc1	18µM*	-20%	i	-2%	i	-4%
COc1ccc(NC(=O)CN2C(=O)CCc3cc(S(=O)(=O)N4CCOCC4)ccc32)cc1Cl	i	·	i	·	i	8%
